Source: the supplement of paper PMC3545927
The other results are listed elsewhere or left out. The true hit rate is not given.

Molecular target: furin, P09958
Test: furin cleavage Z-score vs untreated control; higher = more cleavage, active = 3.5 or more, inactive = 1 or less, 8 variable residues between constant flanks
Method in brief: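 Furin cleavage was scored on 8-mer peptides joined to a cDNA oligonucleotide and bound to magnetic beads at the N-terminus. Digestion with purified furin (1:10 enzyme:substrate, 0.01 ml, 50 mM HEPES pH 7.5, CaCl2, NaCl) lasted 7.5, 15 or 30 min. Freed DNA was tagged with adapters by PCR, sequenced and counted; the cleavage Z-score is the lowess-adjusted log count versus furin-free reactions, scaled by median absolute deviation.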

furin, P09958, sequence (P09958 whole entry): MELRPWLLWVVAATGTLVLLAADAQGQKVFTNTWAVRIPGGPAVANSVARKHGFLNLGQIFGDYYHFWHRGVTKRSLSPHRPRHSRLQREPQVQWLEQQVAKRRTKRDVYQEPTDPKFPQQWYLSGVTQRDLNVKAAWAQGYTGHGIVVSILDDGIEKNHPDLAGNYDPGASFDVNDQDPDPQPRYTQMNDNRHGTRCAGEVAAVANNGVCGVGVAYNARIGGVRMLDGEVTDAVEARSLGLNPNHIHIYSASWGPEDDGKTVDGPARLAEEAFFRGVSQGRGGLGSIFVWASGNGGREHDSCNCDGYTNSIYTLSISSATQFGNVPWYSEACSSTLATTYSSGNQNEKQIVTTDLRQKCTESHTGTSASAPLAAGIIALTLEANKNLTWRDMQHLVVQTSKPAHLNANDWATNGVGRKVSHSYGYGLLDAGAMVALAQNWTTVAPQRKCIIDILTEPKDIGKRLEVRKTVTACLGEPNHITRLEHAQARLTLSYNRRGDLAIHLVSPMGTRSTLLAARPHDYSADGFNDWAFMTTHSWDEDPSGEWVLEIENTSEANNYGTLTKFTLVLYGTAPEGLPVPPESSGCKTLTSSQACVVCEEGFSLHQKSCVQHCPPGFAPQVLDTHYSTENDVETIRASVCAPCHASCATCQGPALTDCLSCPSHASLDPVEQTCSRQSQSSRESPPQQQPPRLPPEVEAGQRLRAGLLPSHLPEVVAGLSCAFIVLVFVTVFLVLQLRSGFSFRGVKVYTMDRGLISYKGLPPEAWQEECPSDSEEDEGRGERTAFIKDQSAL

Row | Sequence | furin cleavage Z-score (7.5 min) | furin cleavage Z-score (15 min) | furin cleavage Z-score (30 min)
1 | CAWDWICEVLAGNASASA [HC1151] | -0.473 (inactive) | 1.19 | 1.97
2 | CAIPFYGKAIAGNASASA [HC847] | -0.737 (inactive) | -1.38 (inactive) | 0.0496 (inactive)
3 | CAGGRAAICGAGNASASA [HC1628] | -1.4 (inactive) | -1.23 (inactive) | -0.629 (inactive)
4 | CATRDPTTPLAGNASASA [HC1563] | 0.197 (inactive) | -2.67 (inactive) | -1.41 (inactive)
5 | CAPIIQRLHGAGNASASA [HC1601] | -1.06 (inactive) | -0.433 (inactive) | -1.21 (inactive)
6 | CANVVRARRQAGNASASA [FS-698] | 12.8 (active) | 12 (active) | 10.3 (active)
7 | CASKRRARRQAGNASASA [FS-1487] | 7.99 (active) | 8.93 (active) | 6.94 (active)
8 | CANVVTSTWVAGNASASA [HC2161] | -0.344 (inactive) | 0.91 (inactive) | 0.172 (inactive)
9 | CASKRRSRRQAGNASASA [FS-1412] | 8.55 (active) | 8.01 (active) | 5.96 (active)
10 | CAPPHSAKSKAGNASASA [HC1417] | -1.76 (inactive) | -0.582 (inactive) | -0.397 (inactive)
11 | CATTPCSGSVAGNASASA [HC1930] | 0.2 (inactive) | 0.581 (inactive) | 1.22
12 | CAKARRPEGRAGNASASA [HC194] | -0.782 (inactive) | -1.19 (inactive) | -0.268 (inactive)
13 | CANTCVTQTVAGNASASA [HC888] | -0.737 (inactive) | -1.07 (inactive) | -1.56 (inactive)
14 | CAIASLMAFTAGNASASA [HC1054] | -0.654 (inactive) | -1.12 (inactive) | 0.0832 (inactive)
15 | CARTKRYFAKAGNASASA [FS-1976] | 0.407 (inactive) | 1.7 | 4.11 (active)
16 | CARTKRSAFFAGNASASA [FS-2190] | 7.39 (active) | 8.86 (active) | 9.07 (active)
17 | CAGLKRGGAKAGNASASA [DV6] | 0.716 (inactive) | 0.513 (inactive) | -0.692 (inactive)
18 | CARTKRLTAQAGNASASA [FS-2314] | -0.31 (inactive) | 0.417 (inactive) | 1.3
19 | CARTKRLAIFAGNASASA [FS-3107] | 3.35 | 5.86 (active) | 5.79 (active)
20 | CARTKRDYDFAGNASASA [FS-2313] | 5.48 (active) | 7.94 (active) | 9.08 (active)
21 | CARTKKAKMKAGNASASA [FS-2823] | -1.45 (inactive) | -0.415 (inactive) | -0.644 (inactive)
22 | CARDDRSTSFAGNASASA [FS-1689] | 1.2 | -0.677 (inactive) | 2.85

Row | Sequence | furin cleavage Z-score (7.5 min) | furin cleavage Z-score (15 min) | furin cleavage Z-score (30 min)
23 | CAEVVTHTWVAGNASASA [HC149] | -0.408 (inactive) | -0.439 (inactive) | 0.597 (inactive)
24 | CALAYGLRSKAGNASASA [TR9] | -0.353 (inactive) | 0.335 (inactive) | -1.59 (inactive)
25 | CASTYCSAHLAGNASASA [HC2509] | -0.262 (inactive) | -0.642 (inactive) | 2.3
26 | CAEVHCHRPSAGNASASA [HC2355] | 1.25 | 0.809 (inactive) | 1.14
27 | CAVAVEPVVFAGNASASA [HC645] | 1.23 | -0.0223 (inactive) | -0.472 (inactive)
28 | CARTKRDVYQAGNASASA [FS-2825] | 9.66 (active) | 11.4 (active) | 9.76 (active)
29 | CARKGRYKAFAGNASASA [FS-2960] | -0.402 (inactive) | -0.376 (inactive) | -0.0128 (inactive)
30 | CARTKRYVVFAGNASASA [FS-2095] | 4.82 (active) | 4.06 (active) | 6.56 (active)
31 | CAEISVPAEIAGNASASA [HC1294] | -0.695 (inactive) | -1.61 (inactive) | -1.39 (inactive)
32 | CASTFCSAHLAGNASASA [HC2507] | -0.833 (inactive) | -0.376 (inactive) | -0.904 (inactive)
33 | CAQLEVVTSTAGNASASA [HC2282] | 0.398 (inactive) | 1.61 | 0.854 (inactive)
34 | CAYLYGVGSSAGNASASA [HC511] | 0.568 (inactive) | -0.0293 (inactive) | 0.0874 (inactive)
35 | CASRRRFYRPAGNASASA [FS-506] | -1.15 (inactive) | 0.235 (inactive) | -2.19 (inactive)
36 | CASRRRMKRVAGNASASA [FS-1167] | 11 (active) | 12 (active) | 9.11 (active)
37 | CAPPLRAWRHAGNASASA [HC1618] | -0.103 (inactive) | 0.906 (inactive) | -0.71 (inactive)
38 | CASRRRARRHAGNASASA [FS-1416] | 7.59 (active) | 6.18 (active) | 7.01 (active)
39 | CASRRRTRRPAGNASASA [FS-873] | 0.729 (inactive) | 0.54 (inactive) | 0.884 (inactive)
40 | CAAPPRARRHAGNASASA [FS-975] | 8.59 (active) | 9.67 (active) | 6.85 (active)
41 | CAARQRTRRHAGNASASA [FS-1112] | 11.1 (active) | 12.6 (active) | 10 (active)
42 | CASRIRIERVAGNASASA [FS-1087] | 0.306 (inactive) | 3.11 | 2.24
43 | CAARKMIGGHAGNASASA [HC623] | 0.0211 (inactive) | 1.66 | 1.13
